# In PubChem BioAssay AID2507 (National Center for Advancing Translational Sciences (NCATS), 2010):
# Records with an inconclusive call do not appear. Active and inactive are the calls of the source. The call rests on the fitted dose curve; in most records, active means well fitted inhibition curve with a large enough effect; inconclusive means small, poorly fitted or top-dose-only effect, or effect the other way; inactive means flat fitted curve, though single readings scatter.
# Experiment: Secondary Assay for General miRNAs Modulators and/or Inhibitors/Activators of miR-21: miR-30 Firefly Luciferase Assay
# Details: HeLa miR-30 FLuc reporter, luminescence, 48 h; series mostly up to 38.3 µM
# Source text: MLSCN Grant: 1 R21 NS059478-01 Assay Provider: Qihong Huang, The Wistar Institute NCGC Assay Overview: MicroRNAs (miRNAs) are endogenously encoded small (~20-25 nucleotides), nonprotein-coding RNAs that are involved in post-transcriptional repression of target messenger RNAs (mRNAs) (Le and Hannon, 2004). Estimated to be involved in the regulation of 30% of all protein-coding mRNAs (Filipowicz et al., 2008), miRNAs play a significant role in many biological processes including cellular differentiation and tissue development (Ghildiyal and Zamore, 2009). […] Compounds active in the miR-21 FLuc assay were clustered using Leadscope and active chemical series were prioritized based on chemical properties, potential for medicinal chemistry optimization, and SAR. Within each chemical series, representative compounds were re-acquired to test for activity in a secondary assay based on the quality of their CRC, efficacy, and potency. The secondary assay to determine if compounds active in the miR-21 FLuc assay were potentially specific for miR-21 and were not general modulators of the miRNA pathway was another cell-based FLuc reporter gene assay, this time targeting miR-30. Compounds found active in both the miR-21 FLuc and miR-30 FLuc assays are not considered miR-21 specific compounds, and may be general miRNA modulators.
# NCGC Assay Protocol Summary: Reagents: HeLa cells stably expressing firefly luciferase (FLuc) under the control of a CMV promoter (upstream) and a miR-30 binding sequence directly downstream of the gene. These cells also stably express miR-30. Control compounds used were compound C3 (provided by collaborator), N6-phenyladenosine (MP Biomedicals, 0215379625), and DMSO. Assay Summary: 6uL of HeLa miR-30-FLuc cells in assay buffer (DMEM, Invitrogen #21063-029; 10% FBS, HyClone #SH30071.03) were dispensed at 1000cells/well (1.7 x 10^5 cells/mL) into Greiner solid-white TC-treated 1536-well plates using a Multidrop Combi (Thermo Fisher Scientific). Plates were incubated for one hour at 37 degree Celsius, 95% humidity, 5% CO2. These assay plates were then treated with 23nL of compound or DMSO using a Kalypsys pin tool, which allows for delivery of a 24-point titration of each compound to the assay plate, with a final compound concentration ranging from approximately 40uM to 5pM. Assay plates were then incubated for 48 hours. After incubation, plates were allowed to come to RT for one hour prior to delivery of 3uL of 3X luciferase detection reagent. After a 15 minute incubation to allow for cell lysis, luciferase activity was measured using a ViewLux CCD imager (PerkinElmer), with an average exposure time of 2-12 seconds. Keywords: NIH Roadmap, MLPCN, MLSMR, qHTS, miR-21, miR-30, microRNA, firefly luciferase, FLuc.
row,SMILES,Potency
1,O=S(=O)(c1ccc(F)cc1)n1ccc(-c2cnc(-c3ccccc3)s2)n1,6.34 µM (active)
